40 molecules from PubChem BioAssay AID504389 (National Center for Advancing Translational Sciences (NCATS), 2011) can be followed below.

Inconclusive results are not listed. Values without a mark were called inactive. Active and inactive are the calls of the source. Calls come from the whole dose curve; as a rule, active = well fitted curve in the direction sought with a large enough effect; inconclusive = small, poorly fitted or top-dose-only effect, or effect the other way, or another doubt; inactive = no such curve, though single readings can be large or run the other way.

Sequence of Thyrotropin receptor (Homo sapiens) (P16473 whole entry, looked up): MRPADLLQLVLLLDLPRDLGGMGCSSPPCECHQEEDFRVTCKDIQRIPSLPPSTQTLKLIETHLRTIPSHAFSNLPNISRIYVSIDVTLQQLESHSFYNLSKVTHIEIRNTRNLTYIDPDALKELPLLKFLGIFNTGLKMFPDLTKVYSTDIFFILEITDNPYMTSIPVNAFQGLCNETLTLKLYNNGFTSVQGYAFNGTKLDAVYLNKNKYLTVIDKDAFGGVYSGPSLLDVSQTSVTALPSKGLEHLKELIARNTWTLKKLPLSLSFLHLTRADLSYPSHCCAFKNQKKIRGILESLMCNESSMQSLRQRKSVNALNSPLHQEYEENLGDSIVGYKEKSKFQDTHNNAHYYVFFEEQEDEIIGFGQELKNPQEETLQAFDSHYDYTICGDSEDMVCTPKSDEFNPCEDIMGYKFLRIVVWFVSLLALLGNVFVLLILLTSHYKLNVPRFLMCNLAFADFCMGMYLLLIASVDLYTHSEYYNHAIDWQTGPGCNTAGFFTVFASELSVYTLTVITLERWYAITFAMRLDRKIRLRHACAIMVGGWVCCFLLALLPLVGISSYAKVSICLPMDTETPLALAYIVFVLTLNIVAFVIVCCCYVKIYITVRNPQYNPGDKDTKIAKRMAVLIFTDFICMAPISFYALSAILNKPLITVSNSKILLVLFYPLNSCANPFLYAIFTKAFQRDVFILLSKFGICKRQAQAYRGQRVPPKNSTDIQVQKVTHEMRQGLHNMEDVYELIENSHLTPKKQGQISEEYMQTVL

The target in the test is Thyrotropin receptor (Homo sapiens) (UniProt P16473). In words: qHTS Assay for Antagonists of the Thyroid Stimulating Hormone Receptor: SAR for Probe. The conditions noted are these: HEK293-TSHR, TSH-stimulated cAMP HTRF, 2 h; series mostly up to 57.5 µM; activity change, negative = inhibition: at the top concentration. From the text:
TSH is an alpha/beta heterodimeric glycoprotein hormone secreted from the anterior pituitary gland which belongs to the glycoprotein hormone family. The actions of TSH are mediated by a seven-transmembrane receptor, which upon TSH binding couples preferentially to the G-alpha (s) protein (Gs), resulting in activation of adenylate cyclase and increase in cyclic adenosine 3', 5' monophosphate (cAMP). The TSH receptor (THSR) is mainly expressed in thyroid follicular cells and regulates their growth and function. This cell based assay was conducted on a TSHR transfected HEK 293 cell line, measuring cAMP stimulation using antibody-based Homogeneous Time Resolved Fluorescence (HTRF). Our goal is to identify small molecules that will inhibit (antagonize) the thyroid-stimulating hormone receptor (TSHR), a member of the 7 transmembrane-spanning receptor (7TMR) family of cell surface receptors. TSHR-mediated hyperthyroidism is important in thyroid pathology. The development of small molecule antagonists of TSHR may lead to therapeutic approaches for TSHR-mediated hyperthyroidism caused by constitutively activating mutations or stimulating auto-antibodies associated with Graves' disease. Graves' disease is the leading cause of hyperthyroidism and is caused by autoantibodies that stimulate TSHR (TsAbs) causing thyroid growth and unregulated overproduction of thyroid hormones and existing treatments have liabilities (agranulocytosis). In addition, TSHRs are known to be expressed in multiple extrathyroidal tissues including bone, brain, kidney, testis, fat and cells of the immune system but the role of the TSHR in these tissues is not clear. Therefore, TSHR antagonists/inverse agonists could be used as probes of extrathyroidal TSHR function. Finally, TSHR inverse agonists, which are a subclass of antagonists that inhibit agonist-independent (or basal or constitutive) TSHR signaling, could be used to inhibit TSH-independent signaling in patients with recurrent or metastatic thyroid cancer who are receiving thyroid hormone to suppress TSH. The present assay presents confirmation data for analogues of series of interest in the primary screening assay.
An anti cAMP antibody contains a fluorescent cryptate tag (excitation 337 nm; emission 620 nm) and the acceptor is cAMP-d2 (excitation 620 nm; emission 665 nm). When antibody and cAMP-d2 interact and are excited by a 337 nm light, a FRET occurs resulting in emission at 665 nm. The assay is competition between cAMP-d2 and cAMP (from the cell lysate). The homogeneous protocol allows for one step dispense after stimulation that is automation friendly. Step, Parameter, Value, Description 1, Cells, 3 uL, 2000 TSHR freshly harvested cells/well 1536 TC treated White solid bottom plate (Cells resuspended in 10 mM HEPES buffered HBSS and 70 uM RO 20-1724) 2, Compound, 23 nL, Libraries and controls 3, Compound, 1 uL, EC80 TSH (4 nM final) 4, Time, 2 hours, 37C 5, Reagent, 2 uL, cAMP antibody diluted 1:20 in lysis buffer 6, Time, 30 minutes, Room temperature 7, Detector, HTRF settings, Viewlux
A general note: In qHTS, concentration-response curves come from the screen itself.
For `COc1ccc(-c2nc3ccccc3c(=O)n2Cc2ccco2)cc1COc1c(C)cccc1C`, the “activity change, negative = inhibition” value is -1.63%. Turning to `COc1ccc(C2Nc3ccccc3C(=O)N2Cc2ccccc2)cc1COc1c(C)cccc1C` (stereo not given), the “activity change, negative = inhibition” value is -8.19%. On the same count and under the same terms, then `COc1ccc(C2Nc3cccc(OC)c3C(=O)N2Cc2ccco2)cc1COc1c(C)cc(NC(C)=O)cc1C` (stereo not given), with -4.71%; and `COc1ccc(C2Nc3ccccc3C(=O)N2Cc2ccccc2)cc1COc1cccc(C)c1` (stereo not given), with 0.0298%. Still for that read-out and setting: then `COc1ccc(C2Nc3ccccc3C(=O)N2Cc2ccccc2OC)cc1COc1c(C)cc(NC(C)=O)cc1C` (stereo not given), with -7.63%; and `COc1ccc(C2Nc3cccc(O)c3C(=O)N2Cc2ccco2)cc1COc1c(C)cc(NC(C)=O)cc1C` (stereo not given), with -5.28%; and `COc1ccc(C2Nc3ccccc3C(=O)N2Cc2ccc3c(c2)OCO3)cc1COc1c(C)cc(NC(C)=O)cc1C` (stereo not given), with -4.42%. In the case of `COc1ccc(CN(Cc2ccccc2)S(=O)(=O)c2ccccc2)cc1COc1ccc(NC(C)=O)cc1`, the “activity change, negative = inhibition” value is 1.9%. The same measure, in the same setting: then `COc1ccc(C2Nc3ccccc3C(=O)N2Cc2ccco2)cc1COc1ccccc1C` (stereo not given), with -6.42%; and `COc1ccc(O)c(C2Nc3ccccc3C(=O)N2Cc2ccccc2)c1` (stereo not given), with 2.33%. On the same count and under the same terms, the result for `O=c1c2ccccc2nc(-c2ccccc2O)n1Cc1ccccc1` reads 3.37%. The same measure, in the same setting: then `COc1cc(C2Nc3ccccc3C(=O)N2Cc2ccccc2)ccc1OCc1ccc(NC(C)=O)cc1` (stereo not given), with 0.705%; and `COc1ccc(C2Nc3ccccc3C(=O)N2Cc2ccco2)cc1COc1c(C(C)C)cccc1C(C)C` (stereo not given), with -9.22%. Consider `COc1ccc(C2Nc3ccccc3C(=O)N2CCO)cc1COc1ccc(NC(C)=O)cc1` (stereo not given), for which the “activity change, negative = inhibition” value is 6.37%.

`COc1ccc(CN(Cc2ccccc2)C(=O)c2ccc(NC(C)=O)cc2)cc1COc1ccc(NC(C)=O)cc1`: the “activity change, negative = inhibition” value was 6.21%. Turning to `COc1ccc(C(=O)O)cc1COc1ccc(NC(C)=O)cc1`, the “activity change, negative = inhibition” value was 1.98%.

Turning to `Cc1cccc(C)c1OCc1cccc(C2Nc3ccccc3C(=O)N2Cc2ccco2)c1` (stereo not given), the Potency was 32.6 µM (active). For the molecule `COc1ccc(CN(Cc2ccccc2)C(=O)CN2CCN(C)CC2)cc1COc1ccc(NC(C)=O)cc1`, the “activity change, negative = inhibition” value was 2.86%. On the same count and under the same terms, then `COc1cccc(CN2C(=O)c3ccccc3NC2c2ccc(OC)c(COc3c(C)cc(NC(C)=O)cc3C)c2)c1` (stereo not given), with -4.12%; and `COc1ccc(C2Nc3ccccc3C(=O)N2Cc2ccccc2)cc1COc1ccc(Cl)cc1` (stereo not given), with 0.804%; and `COc1ccc(C2Nc3ccccc3C(=O)N2Cc2ccco2)cc1COc1ccccc1` (stereo not given), with -5.86%. Still for that read-out and setting: the result for `O=C1c2ccccc2NC(c2ccccc2O)N1Cc1ccccc1` (stereo not given) reads 2.98%.

Consider `COc1ccc(C2Nc3ccccc3C(=O)N2Cc2ccccc2)cc1COc1ccccc1OC` (stereo not given), for which the “activity change, negative = inhibition” value was -0.288%. On to `COCCN1C(=O)c2ccccc2NC1c1ccc(OC)c(COc2c(C)cc(NC(C)=O)cc2C)c1` (stereo not given), for which the Potency was 46.1 µM (active). On to `COc1ccc(CN2C(=O)c3ccccc3NC2c2ccc(OC)c(COc3c(C)cc(NC(C)=O)cc3C)c2)cc1` (stereo not given), for which the “activity change, negative = inhibition” value was -1.26%. On the same count and under the same terms, then `COc1ccc(C=O)cc1COc1ccc(NC(C)=O)cc1`, with -1.52%; and `COc1ccc(O)c(-c2nc3ccccc3c(=O)n2Cc2ccccc2)c1`, with 2.81%. Same read-out and setting: the result for `COc1ccc(C2Nc3ccccc3C(=O)N2Cc2ccc(C(F)(F)F)o2)cc1COc1c(C)cccc1C` (stereo not given) reads -13%; that for `COc1ccc(C2Nc3ccccc3C(=O)N2Cc2ccccc2)cc1COc1c(C)cc(NC(C)=O)cc1C` (stereo not given), -2.91%. The same measure, in the same setting: the result for `COc1ccc(C2Nc3ccccc3C(=O)N2Cc2cccs2)cc1COc1c(C)cc(NC(C)=O)cc1C` (stereo not given) reads -13.2%; that for `COc1ccc(C2Nc3ccccc3C(=O)N2CCCN(C)C)cc1COc1c(C)cc(NC(C)=O)cc1C` (stereo not given), -1.88%; that for `COc1ccc(CN2C(=O)N(c3ccccc3)C(=O)C2c2ccccc2)cc1COc1ccc(NC(C)=O)cc1` (stereo not given), 0.387%. With `COc1ccc(OCc2cc(C3Nc4ccccc4C(=O)N3Cc3ccccc3)ccc2OC)cc1` (stereo not given), the “activity change, negative = inhibition” value was 0.228%. Regarding `COc1ccc(C2Nc3ccccc3C(=O)N2Cc2ccco2)cc1COc1c(C)cc(NC(C)=O)cc1C` (stereo not given), the Potency is 36.6 µM (active).

`COc1ccc(C2Nc3ccccc3C(=O)N2Cc2cccc(OC)c2OC)cc1COc1c(C)cc(NC(C)=O)cc1C` (stereo not given): the “activity change, negative = inhibition” value is -4.15%. The same measure, in the same setting: then `COc1ccc(C2Nc3ccccc3C(=O)N2Cc2ccccn2)cc1COc1c(C)cccc1C` (stereo not given), with -8.52%. Same read-out and setting: then `COc1cccc(CCN2C(=O)c3ccccc3NC2c2ccc(OC)c(COc3c(C)cc(NC(C)=O)cc3C)c2)c1` (stereo not given), with -3.34%. For the molecule `COc1ccc(C2Nc3ccccc3C(=O)N2Cc2ccco2)cc1` (stereo not given), the “activity change, negative = inhibition” value was 1.84%. On the same count and under the same terms, the result for `COc1ccc(C2Nc3ccccc3C(=O)N2Cc2ccco2)cc1COc1ccc([N+](=O)[O-])cc1` (stereo not given) reads 1.43%; that for `COc1ccc(C2Nc3ccccc3C(=O)N2Cc2ccccc2)cc1COc1ccc(NC(=O)c2ccccc2)cc1` (stereo not given), 1.27%.
